# Compound activity as filed in PubChem.
# Hits are enriched below; roughly 7.4% of the tested compounds scored in any of these assays.
# SMN2 splice up = enhancers of SMN2 splice variant expression | HEK293 SMN2-luciferase splicing reporter, luminescence, 30-36 h | Potency, µM (doses to about 46.1 µM), without a hit: at the highest dose activity change, positive = activation, actives largely listed as activators | actives 2.8% (n = 210,000) | AID 1458; also: % of control where 0% means no effect; nearly all actives have a fitted effect of over 55% in size
#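 HEK293 cells carry an SMN2 […]–luciferase reporter in which exon 7 inclusion puts luciferase in frame. Cells were plated 10-12 h before compound addition, then incubated 30-36 h at 37C. ONE-Glo luminescence was read; sodium butyrate at 4.5 mM final served as control.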
# NPC1 prom act = activators of NPC1 promoter; Huh7 NPC1 promoter luciferase reporter, 24 h; actives 2.4% (n = 320,000); Potency, µM (doses to about 9.22 µM), without a hit: top-dose activation, usual class: activators; also: % of control where 0% means no effect; nearly all actives have a fitted effect of over 60% in size
#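 Cells: Huh7 expressing luciferase under the NPC1 promoter, 1500/well. Seeded 2 h, compound added, incubated 24 h at 37 °C. Luciferase reagent, 10 min ambient, then luminescence.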
# Rab9 promoter act = activators of Rab9 promoter; Huh7 Rab9 promoter-luciferase reporter, luminescence, 24 h; actives 2.8% (n = 320,000); Potency, µM (top dose mostly 9.22 µM), without a hit: top-dose activation, negative = inhibition, usual class: activators; AID 485297; also: % of control where 0% means no effect; nearly all actives have a fitted effect of over 60% in size
#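 Rab9 promoter-driven luciferase in stably transfected Huh7 cells; 1500 cells/well rested 2 h, exposed to compound in DMSO for 24 h at 37 °C, 5% CO2. Luminescence read 10 min after adding luciferase reagent at ambient temperature.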
# Luc counter = blocks Kinase-Glo luciferase, a counter-screen artifact; Q27757; Kinase-Glo luciferase, ATP luminescence, 8 min; Potency, µM (top dose mostly 38.3 µM), without a hit: at the highest dose activity change, negative = inhibition, actives largely listed as inhibitors; actives 0.28% (n = 200,000); AID 1379; also: % is scaled to controls: 0 for no effect and ±100 for the full control effect; nearly all actives have a fitted effect of over 60% in size
#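 Kinase-Glo luciferase light output from ATP and luciferin was measured with 10 uM ATP, within the enzyme's linear range. Buffer: 50 mM imidazole pH 7.2, 50 mM KCl, 7 mM MgCl2, 0.01% Tween 20, 0.05% BSA; luminescence read after 8 min at ambient temperature.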
# FLuc modulator = inhibits or activates purified firefly luciferase, miR-21 counter-screen. P08659. purified FLuc, Km substrates, luminescence inhibition. Potency, µM (doses to about 57.5 µM), for the others: at the highest dose activity change, negative = inhibition, usual class: inhibitors. actives 6.9% (n = 360,000);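 also: plate controls were vehicle for no effect and reference inhibitor for full effect; nearly all actives have a fitted effect of over 55% in size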
# Target sequence (P08659 whole entry, looked up): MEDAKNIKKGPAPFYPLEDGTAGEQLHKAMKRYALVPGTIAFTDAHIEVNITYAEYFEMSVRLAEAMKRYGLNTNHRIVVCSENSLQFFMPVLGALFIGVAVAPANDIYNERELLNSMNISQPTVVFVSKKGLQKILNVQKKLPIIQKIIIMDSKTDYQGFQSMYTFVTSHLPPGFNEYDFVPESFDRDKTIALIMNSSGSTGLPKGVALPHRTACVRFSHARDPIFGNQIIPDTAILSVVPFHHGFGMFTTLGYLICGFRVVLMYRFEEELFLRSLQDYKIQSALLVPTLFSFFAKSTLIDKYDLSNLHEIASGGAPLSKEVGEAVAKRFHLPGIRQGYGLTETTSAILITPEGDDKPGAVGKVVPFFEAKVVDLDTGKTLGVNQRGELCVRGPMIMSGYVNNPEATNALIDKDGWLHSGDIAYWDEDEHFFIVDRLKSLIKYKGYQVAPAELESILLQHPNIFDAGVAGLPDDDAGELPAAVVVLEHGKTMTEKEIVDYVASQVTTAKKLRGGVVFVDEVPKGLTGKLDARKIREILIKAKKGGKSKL
#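 Purified P. pyralis luciferase (10nM final) with 10uM D-luciferin and 10uM ATP (Km levels) in 50mM Tris acetate pH 7.5, 10mM Mg acetate, 0.01% Tween-20, 0.05% BSA; qHTS 6-point titration, ~60 µM downward; luminescence read.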
# ELG1 genotoxic = induces genotoxicity in HEK293T cells with luciferase-tagged ELG1. Potency, µM (doses to about 46 µM), for inactives: at the highest dose activity change, positive = activation, actives largely listed as activators. actives 1.3% (n = 330,000). HEK293T ELG1-luciferase reporter, luminescence, 16 h. AID 504466; also: % of control where 0% means no effect; nearly all actives have a fitted effect of over 60% in size
#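 HEK293T cells expressing luciferase-tagged ELG1 were exposed to compound or DMSO vehicle for 16 hr at 37 °C and 5% CO2. Luciferase activity was then measured with ONE-Glo after 30 min at room temperature.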
# An asterisk follows results filed as active; ? = inconclusive; . = not tested or not shown; [ ] = dose if it differs, or a comment. Calls follow the shape of the dose curve; as a rule, active = well fitted curve in the direction sought with a large enough effect; inconclusive = small, poorly fitted or top-dose-only effect, or another doubt; inactive = no such curve, though single readings can be large; an effect the other way counts as inactive or inconclusive. Potency is read from the fitted curve at half-maximal effect.
SMILES,SMN2 splice up,NPC1 prom act,Rab9 promoter act,Luc counter,FLuc modulator,ELG1 genotoxic
CCOc1ccc2nc(/N=C/c3nc(-c4ccc(Br)cc4)oc3O)sc2c1,17.4%,8.8%,16.9%,0.1%,-7.3%,2.2%
Cc1cccc2sc(NC(=O)c3ccc(OCC4CCCO4)cc3)nc12 (configuration not stated),2.8%,26.7%,-3.0%,-1.2%,10.7µM*,6.4%
COc1cc(C(=O)Nc2scc(-c3ccc(Br)cc3)c2C(=O)O)cc(OC)c1OC,.,-5.9%,6.7%,.,-1.9%,-8.8%
COc1cccc(Cn2cnc3c(sc4nc(C)cc(C)c43)c2=O)c1,.,-5.1%,1.9%,.,5.1%,9.5%
O=C(Nc1ccc2oc(-c3ccncc3)nc2c1)c1ccccc1F,-37.8%,27.7%,23.0%,-5.6%,?,2.5%
O=C(COC(=O)c1ccc(Br)o1)Nc1ccc(Br)cc1,.,3.0%,8.9%,.,-1.0%,2.6%
O=c1n(S(=O)(=O)c2cccc3cccnc23)c2ccccc2n1S(=O)(=O)c1cccc2cccnc12,11.2µM*,-2.0%,-0.8%,0.4%,-2.1%,-1.9%
CC1(C)C=C(c2ccc(C(=O)O)s2)CC(C)(C)N1,0.4%,1.4%,-1.9%,-0.3%,-0.7%,0.6%
O=C(O)c1cc(OCc2ccccc2)cc(OCc2ccccc2)c1,.,-0.9%,-8.0%,.,1.2%,-5.5%
CC1=NNC(=O)/C1=C\c1cn(-c2ccccc2)nc1-c1ccc(Cl)cc1,-89.5%,-48.4%,-50.8%,-0.6%,0.3%,-20.2%
Cc1cc(N2CCCCC2)nc2ccc(NC(=O)/C=C/c3ccc(OCCC(C)C)cc3)cc12,0.2%,.,.,.,0.2%,.
N=C1/C(=C\c2ccc(OC(=O)c3ccco3)cc2)C(=O)N=C2SC=NN12,?,-1.8%,1.4%,11.8%,15.1µM*,-2.4%
O=C(/C=C/c1ccco1)Nc1cccc(C(=O)Nc2ccccc2C(=O)O)c1,.,-3.1%,0.8%,.,21.3µM*,-5.5%
Cc1sc2ncnc(N=Nc3c(O)[nH]c4ccccc34)c2c1C,-13.0%,15.9%,?,-3.6%,0.849µM*,3.2%
CCOC(=O)c1cnn2c(C)cc(-c3ccc(F)cc3)nc12,11.2µM*,2.82µM*,3.55µM*,14.7%,12µM*,?
Cc1c(C(=O)NC2=NCCS2)oc2ccccc12,2.82µM*,?,?,?,3.01µM*,?
Cc1ccnc(NC(=O)Nc2ccc3c(c2)N(C)C(=O)CS3)c1,11.2µM*,3.55µM*,2.82µM*,-1.9%,3.01µM*,?
Cc1ccccc1NC(=O)c1c(C)oc2ccc(O)c(CN3CCOCC3)c12,1.4%,.,.,.,-5.7%,.
COc1cc(C(=O)Nc2cc(C)c(OCC(=O)N3CCOCC3)c(C)c2)cc(OC)c1OC,.,-3.8%,1.9%,-1.6%,4.0%,9.3%
CC(=O)Nc1ccc(NC(=O)C(C)OC(=O)/C(C#N)=C/c2ccc(N(C)C)cc2)cc1 (configuration not stated),.,28.0%,?,.,9.53µM*,18.3µM*
COc1ccc(-n2nc(C(=O)NCC(=O)N3CCC(C)CC3)c3ccccc3c2=O)c(OC)c1,.,?,?,.,1.51µM*,?
Cc1ccc(C(=O)Nc2nc3ccc(S(C)(=O)=O)cc3s2)cc1C,.,13.6%,11.9%,.,-0.9%,9.8%
COc1ccc(C2=Nc3cccc4cccc(c34)N2)cc1,3.6%,4.9%,-25.7%,-3.6%,5.36µM*,-0.4%
O=C(OCc1nc2ccccc2s1)C1CCN(C2=NS(=O)(=O)c3ccccc32)CC1,17.6%,7.1%,?,-4.5%,10.7µM*,?
CCOC(=O)C1=C(N)Oc2ccc(Br)cc2[C@@H]1[C@@H](C#N)C(=O)OCC,.,.,.,3.5%,.,.
SMILES,SMN2 splice up,NPC1 prom act,Rab9 promoter act,Luc counter,FLuc modulator,ELG1 genotoxic
C=C(C)Cn1c(SCC(=O)Nc2cccc(C)c2)nc2sc3c(c2c1=O)CCCC3,-18.5%,.,.,.,0.4%,.
Cc1ccc(C(=O)OCC(=O)N2CCCCCC2)c(O)c1,.,?,2.82µM*,.,12µM*,13.5%
CCCCC/C=C\C\C=C/C=C/C=C/[C@@H](SCC(NC(=O)CCC(N)C(=O)O)C(=O)NCC(=O)O)[C@@H](O)CCCC(=O)O (some centres not stated),8.9%,.,.,0.8%,.,.
COc1ccccc1CN=c1c([N+](=O)[O-])nn(-c2ccc3c(c2)OCCO3)n1O,?,24.6%,?,2.2%,?,?
COc1ccc(C(=O)CC(=O)c2ccc(C(C)(C)C)cc2)cc1,-10.8%,.,.,-9.2%,.,.
CC1CN(c2ncnc3c2cnn3-c2ccc(Cl)cc2)CC(C)O1 (configuration not stated),?,1.12µM*,1µM*,0.4%,3.01µM*,2.06µM*
COc1ccc(C)cc1NC(=O)c1cc2ccccn2n1,.,.,.,.,21.3µM*,.
Cc1ccc2c(c1)N(C(=O)N1CCC(C(=O)NCc3ccccc3C)CC1)CC(C)O2 (configuration not stated),.,.,.,.,7.4%,.
COc1ccc(C=NNC(=O)c2ccccc2OCc2ccc(F)cc2)c(OC)c1,.,.,.,.,.,1.3%
CCc1ccccc1NC(=O)CSc1nnc(-c2cc(OC)c(OC)c(OC)c2)o1,.,.,.,.,-1.0%,.
Cc1ccc2c(c1)C(c1ccncc1)=NNC(c1ccccc1)=N2,.,?,2.82µM*,-18.6%,16.9µM*,6.7%
CC(C)c1ccc(OCC(=O)NCC(c2ccc(Cl)cc2)N2CCOCC2)cc1 (configuration not stated),.,.,.,.,-14.7%,.
CCCCN=Cc1sc2ccc(OCC)cc2c1O,15.6%,17.4%,24.1%,-7.9%,21.3µM*,14.3%
N/C(=N\OC(=O)c1cccs1)c1ccccc1,?,?,?,10µM*,0.675µM*,?
Cc1ccc(N=Nc2c(O)[nH]c3ccc(F)cc23)cc1,.,3.16µM*,2.82µM*,.,?,?
O=c1cc(Cl)[nH]c(=O)n1CCNc1ncc(C(F)(F)F)cc1Cl,?,?,3.16µM*,7.3%,13.5µM*,13.2%
CC(C)=CCNc1ncnc2c1c(C#N)cn2[C@H]1O[C@@H](CO)[C@@H](O)[C@@H]1O,-10.7%[9.22 µM],.,.,-3.2%[7.66 µM],.,.
CCc1cc(C=NC2CCCCC2)c(O)s1,17.9%,?,3.55µM*,-3.9%,?,13.1%
CN=C1S/C(=C\c2ccc(Cl)cc2)C(=O)N1C,.,1.1%,-3.1%,.,-1.5%,10.1%
CCOc1ccc(-c2ccc(SC)nn2)cc1,0.794µM*,0.631µM*,0.316µM*,3.16µM*,0.477µM*,?
Cc1ccc(-c2cc(C(=O)N3CCN(S(=O)(=O)c4ccc(Br)cc4)CC3)[nH]n2)cc1C,.,.,.,.,-3.2%,.
CCNC(=S)Nc1ccc(-c2nc3ccccc3[nH]2)cc1,.,3.16µM*,1.12µM*,.,10.7µM*,?
CNC(=O)C1(C)C=CCN1C(=O)c1ccccc1 (configuration not stated),0.0%,1.1%,0.3%,-1.2%,0.8%,1.2%
CCCCOc1ccc(S(=O)(=O)N2CCN(c3ccccc3OCC)CC2)cc1,0.6%,.,.,.,4.7%,.
COc1ccc(-n2cnc3cc(C(=O)N4CCOCC4)ccc32)cc1,.,24.0%,?,.,?,?
CCOC(=O)c1cc2cc3ccccc3cc2[nH]1,3.16µM*,2.24µM*,2.51µM*,1.1%,?,?
COc1ccc(CCNC(=O)c2ccc3c(c2)CCN3S(=O)(=O)c2ccccc2)cc1,-37.8%,.,.,.,5.1%,.
